PubChem BioAssay (NCI)
About 83,000 compounds went through this panel and 20% of them were active in at least one assay; those are over-represented in the sample as a whole.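 Single-concentration screen, 48 h exposure, 96-well plates. Endpoint: percent growth. Below 10 = active.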 Values without a mark were called inactive. Active and inactive are the calls of the source.

Tests used:
Experiment in all cases: NCI-60 one-dose screen, 48 h (100 = growth as untreated, 0 = no growth, -100 = all killed)
Settings in all cases: 10 µM unless noted
NCI-H23 lung = system: NCI-H23 lung
NCI-H226 lung = system: NCI-H226 lung
NCI-H322M lung = system: NCI-H322M lung
HOP-62 NSCLC = system: HOP-62 NSCLC
NCI-H460 lung = system: NCI-H460 lung
NCI-H522 lung = system: NCI-H522 lung
A549/ATCC NSCLC = system: A549/ATCC NSCLC
786-0 renal = system: 786-0 renal
COLO 205 colon = system: COLO 205 colon
DU-145 prostate = system: DU-145 prostate
MALME-3M melanoma = system: MALME-3M melanoma
MDA-MB-231 breast = system: MDA-MB-231 breast
RXF 393 renal = system: RXF 393 renal
SF-268 CNS = system: SF-268 CNS
SF-295 CNS = system: SF-295 CNS
SF-539 CNS = system: SF-539 CNS
UACC-257 melanoma = system: UACC-257 melanoma
M14 melanoma = system: M14 melanoma
K-562 leukemia = system: K-562 leukemia

| SMILES | growth (NCI-H23 lung) | growth (NCI-H226 lung) | growth (NCI-H322M lung) | growth (HOP-62 NSCLC) | growth (NCI-H460 lung) | growth (NCI-H522 lung) | growth (A549/ATCC NSCLC) | growth (786-0 renal) | growth (COLO 205 colon) | growth (DU-145 prostate) | growth (MALME-3M melanoma) | growth (MDA-MB-231 breast) | growth (RXF 393 renal) | growth (SF-268 CNS) | growth (SF-295 CNS) | growth (SF-539 CNS) | growth (UACC-257 melanoma) | growth (M14 melanoma) | growth (K-562 leukemia) |
| --- | --- | --- | --- | --- | --- | --- | --- | --- | --- | --- | --- | --- | --- | --- | --- | --- | --- | --- | --- |
| COc1ccc(C2NC(=O)c3cc4c(cc3N2)OCO4)cc1 (stereo not drawn) | 8.1% (active) | 5.1% (active) | 50.4% | 27.8% | 5.06% (active) | -48.7% (active) | 18.9% | 37.1% | -22.1% (active) | 7.04% (active) | 58.7% | 31.3% | -2.15% (active) | 39.6% | -14% (active) | 8.24% (active) | 65.8% | -7.7% (active) | – |
| CC(C)(C)c1nn(-c2ccccc2)c2c1C(=O)CSC(c1ccc3c(c1)OCO3)N2 (stereo not drawn) | 99.8% | 104% | 88.8% | 88.6% | 106% | 89.7% | 112% | 88.7% | 113% | 104% | 92% | 98.6% | 114% | 92.5% | 91.4% | 101% | 130% | 91.3% | – |
| O=C(CC(=O)C(F)(F)C(F)(F)C(F)(F)F)c1cc2ccccc2o1 | 101% | 99.8% | 106% | 97.5% | 110% | 108% | 96.1% | 98.4% | 114% | 114% | 102% | 100% | 116% | 111% | 99.2% | 94.1% | 100% | 106% | – |
| COc1ccccc1CNCCCN1C(=O)c2ccc3c4c(ccc(c24)C1=O)C(=O)N(CCCOCCCCOCCCN)C3=O | -67.6% (active) | -10.8% (active) | -12.1% (active) | 14% | -65.5% (active) | -77.4% (active) | -33.8% (active) | 14.3% | -95% (active) | -74% (active) | -93.1% (active) | -4.84% (active) | -42.6% (active) | -21.5% (active) | -9.19% (active) | -34.9% (active) | -91.7% (active) | -85.4% (active) | – |
| C=C(c1ccc(C(=O)NCCCn2ccnc2)cc1)c1cc2c(cc1C)C(C)(C)CCC2(C)C | 44% | 72.3% | 42.8% | 18% | 13.9% | 10.2% | 40.3% | -17% (active) | 10.3% | 34% | -1.54% (active) | 28.7% | 35.8% | 38.5% | -29.6% (active) | 2.41% (active) | 99.2% | -76.4% (active) | – |
| O=S1(=O)NCCCN1CCNc1nccc(-c2c(-c3cccc(O)c3)nc3sccn23)n1 | 83.7% | 84.9% | 85.1% | 118% | 67.1% | 76% | 124% | 59.3% | 32.6% | 74.2% | 17.3% | 50.7% | 64.3% | 81.3% | 112% | 70.3% | 39.9% | 7.6% (active) | – |
| COc1ccccc1/C=C/C(=O)CCC(=O)O | 106% | 104% | 101% | 96.2% | 111% | 103% | 108% | 96.7% | 120% | 108% | 101% | 114% | 127% | 111% | 105% | 97.5% | 115% | 99.8% | – |
| O=C1CCCN1C(O)CCN(Cc1ccccc1)Cc1ccc(Cl)cc1 (stereo not drawn) | 103% | 105% | 95.5% | 104% | 105% | 93.3% | 103% | 95.7% | 124% | 110% | 109% | 112% | 123% | 105% | 94.2% | 114% | 106% | 99.9% | – |
| CCN(CCC#N)c1ccccc1 | 106% | 100% | 106% | 101% | 107% | 109% | 108% | 99.7% | 132% | 113% | 100% | 89.9% | 122% | 115% | 102% | 96.5% | 119% | 109% | – |
| Nc1ccc(C2=NNC(=O)Cc3cc4c(cc32)OCCO4)cc1Cl | 20.9% | 68.5% | 61.1% | 46% | 10.6% | 11% | 40.3% | 54.3% | 26.9% | 67.5% | 40.9% | 61.4% | 49.9% | 59.7% | 15.9% | 49.4% | 72.7% | 16.8% | – |
| COc1ccccc1CNCCCN1C(=O)c2ccc3c4c(ccc(c24)C1=O)C(=O)N(CCCCNCCCN)C3=O | -41.7% (active) | 62.6% | 5.96% (active) | 40.1% | -38.5% (active) | -78.4% (active) | 33% | 40% | -83.7% (active) | -72.6% (active) | -95.6% (active) | 9.1% (active) | -4.56% (active) | 2.12% (active) | 54.8% | -61.1% (active) | -95% (active) | -49.3% (active) | – |
| CC(C)C/C=C/C=C/C(=O)N[C@@H](CC(N)=O)C(=O)N[C@@H]1C(=O)N[C@H](c2ccc(O)cc2)C(=O)N[C@H](CCCN)C(=O)N[C@H]([C@@H](C)O)C(=O)N[C@H](c2ccc(O)cc2)C(=O)N[C@H](c2ccc(O)cc2)C(=O)N[C@H]([C@H](C)O)C(=O)N[C@H](Cc2ccccc2)C(=O)N[C@H](CCCN)C(=O)N[C@H](c2ccc(O[C@H]3O[C@@H](CO)[C@@H](O)[C@@H](O)[C@H]3O[C@@H]3O[C@H](CO)[C@H](O)[C@H](O)[C@@H]3O)cc2)C(=O)N[C@H]([C@H](C)O)C(=O)N[C@H](c2ccc(O)cc2)C(=O)NCC(=O)N[C@H](CC(C)C)C(=O)N[C@H](C)C(=O)N[C@H](c2ccc(O)c(Cl)c2)C(=O)O[C@@H]1C(N)=O | 39.5% | 68.6% | 57.5% | 53.4% | – | 78.1% | 91.8% | -48.7% (active) | 101% | 90.6% | 23.4% | -4.62% (active) | 44.9% | 59.9% | 20.1% | 4.24% (active) | 6.54% (active) | 44.4% | 30.8% |
| O=C(CSc1nnc(Cc2ccccc2Nc2c(Cl)cccc2Cl)n1-c1ccccc1)N1N=C(c2ccc3ccccc3c2)CC1c1ccc(Cl)cc1 (stereo not drawn) | 96.2% | 98.8% | 90.7% | 92.7% | – | 66.1% | 96.3% | 95.9% | 102% | 94.3% | 95.4% | 104% | 124% | 89.1% | 100% | 106% | 117% | 98.4% | 101% |
| CSc1ccc(/C=C2\C=C(CC(=O)NCc3ccc(C(=O)c4ccccc4)cc3)c3cc(F)ccc32)cc1 | -23.2% (active) | -40.8% (active) | 39.4% | -7.82% (active) | -43.7% (active) | -38.5% (active) | -0.932% (active) | -25.7% (active) | -75.6% (active) | -34.3% (active) | 49.3% | -7.54% (active) | -34.1% (active) | 1.28% (active) | -20.2% (active) | -36.2% (active) | 55.2% | -33.2% (active) | – |
| CC(=O)c1ccc(Br)c([N+](=O)[O-])c1 | 106% | 112% | 107% | 109% | – | 27.6% | 100% | 95.4% | 127% | 113% | 98.6% | 117% | 113% | 117% | 96.9% | 107% | 111% | 97.2% | 89.7% |
| COc1nccc2c(Sc3ccccc3)nc(N)nc12 | 98.8% | 103% | 110% | 113% | – | 88.1% | 104% | 88.9% | 117% | 104% | 137% | 100% | 117% | 105% | 103% | 119% | 111% | 118% | 93% |
